An excerpt weighted towards active compounds, which were near 8.7% of everything screened.
Sfp inh: qHTS Assay for Inhibitors of Bacillus subtilis Sfp phosphopantetheinyl transferase (PPTase); 4'-phosphopantetheinyl transferase ffp (Bacillus subtilis), Q9F4F7; Biochemical Sfp PPTase activity, qHTS; Potency, µM, hits mostly inhibitors; actives 3.5% (n = 310,000);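 note: the enzyme is Sfp with the accession as filed and its product quenches rhodamine fluorescence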
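Sfp 15 nM + cpd, 15 min RT; start w/ rhodamine-CoA 5 uM, BHQ-2-YbbR 12.5 uM (final); 50 mM Hepes pH 7.6, 10 mM MgCl2, 0.01% NP-40, 0.01% BSA; read 525/598 nm at 0 and 30 min.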
JMJD2A Tudor: qHTS Assay for Inhibitors of JMJD2A-Tudor Domain; Lysine-specific demethylase 4A (Homo sapiens), O75164; AlphaScreen JMJD2A-Tudor / H3K4me3 peptide binding; Potency, µM (titrated, usually from 114 µM), most hits filed as inhibitors; actives 4.4% (n = 390,000); AID 504339, 2011; note: nearly all actives have a fitted effect of over 50% in size
HP1b binding inh: HTS for Inhibitors of HP1-beta Chromodomain Interactions with Methylated Histone Tails; AlphaScreen HP1-beta / biotin-H3K9me3 peptide binding; Potency, µM (top dose mostly 114 µM), hits mostly inhibitors; Chromobox protein homolog 1 (Homo sapiens), P83916; actives 0.56% (n = 390,000); note: nearly all actives have a fitted effect of over 70% in size
Target sequence (P83916 whole entry, looked up): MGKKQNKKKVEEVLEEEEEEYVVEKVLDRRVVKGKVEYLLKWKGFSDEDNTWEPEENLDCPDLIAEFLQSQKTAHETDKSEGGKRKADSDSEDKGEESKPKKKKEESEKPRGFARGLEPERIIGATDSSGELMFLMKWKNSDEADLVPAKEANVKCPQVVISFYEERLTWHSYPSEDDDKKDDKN
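AlphaScreen: HP1-beta (50 nM) preformed 30 min with biotin-H3(1-18)K9me3 peptide (50 nM) in PBS pH 7.4, 0.01% Tween-20. Compound added for 30 min at RT, then streptavidin donor/nickel chelate acceptor beads (10 ug/mL) for 30 min.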
BAZ2B inh: qHTS Assay for Inhibitors of BAZ2B; Bromodomain adjacent to zinc finger domain protein 2B (Homo sapiens), Q9UIF8; actives 4.4% (n = 360,000); AlphaScreen BAZ2B-H3K14Ac peptide displacement; Potency, µM (series often up to 114 µM), most hits filed as inhibitors; note: nearly all actives have a fitted effect of over 60% in size
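AlphaScreen luminescence quantifies BAZ2B engagement of H3K14Ac peptide; the protein and biotinylated peptide are both at 50 nM final, buffer PBS pH 7.4 with 0.01% Tween-20, all steps at room temperature.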
G9a inh: qHTS Assay for Inhibitors of Histone Lysine Methyltransferase G9a. AID 504332, 2011. actives 8.8% (n = 350,000). Histone-lysine N-methyltransferase EHMT2 (Homo sapiens), Q96KQ7. Potency, µM (titrated, usually from 102 µM), most hits filed as inhibitors. G9a H3K9 monomethylation, AlphaScreen, 2 h; note: nearly all actives have a fitted effect of over 75% in size
Target sequence (Q96KQ7 913-1193 limits assumed): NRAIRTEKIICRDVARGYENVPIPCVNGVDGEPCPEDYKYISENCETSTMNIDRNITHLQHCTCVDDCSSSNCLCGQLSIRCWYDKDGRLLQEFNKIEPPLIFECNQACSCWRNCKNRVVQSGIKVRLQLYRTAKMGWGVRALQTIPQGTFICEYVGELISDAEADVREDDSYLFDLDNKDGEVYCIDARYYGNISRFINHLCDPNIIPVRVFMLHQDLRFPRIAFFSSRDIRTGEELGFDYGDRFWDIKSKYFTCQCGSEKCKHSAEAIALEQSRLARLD
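Readings reflect AlphaScreen signal from monomethyl-H3K9 antibody detection. HMT at 20 nM; substrate b-H3K9 500 nM; cofactor SAM 20 uM; 2 h RT reaction; compounds tested as titrations in qHTS with 15 min preincubation.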
12-LOX inh: Primary qHTS assay for inhibitors of human arachidonate 12S-lipoxygenase (ALOX12): Round 2 | Polyunsaturated fatty acid lipoxygenase ALOX12 (Homo sapiens), P18054 | purified 12hLO, xylenol orange hydroperoxide absorbance | Potency, µM (titrated, usually from 108 µM), actives largely listed as inhibitors | actives 1.1% (n = 580,000)
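Purified human 12hLO (150 nM final) in 25 mM Hepes, 0.01% Triton X-100, pH 7.0 was preincubated 15 min at room temperature with compound. Then 40 uM arachidonic acid was added, 30 min. Hydroperoxide was read by Fe-XO absorbance ratio 573/405 nm.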
A number is an active result; i = inactive; ? = inconclusive; nt = no result shown; ! = not active in a repeat; [ ] = another dose, or the depositor's remark. Calls come from the whole dose curve; as a rule, active = well fitted curve in the direction sought with a large enough effect; inconclusive = small, poorly fitted or top-dose-only effect, or another doubt; inactive = no such curve, though single readings can be large; an effect the other way counts as inactive or inconclusive.

SMILES | Sfp inh | JMJD2A Tudor | HP1b binding inh | BAZ2B inh | G9a inh | 12-LOX inh
CCOc1cc(C(=O)Nn2cnnc2)cc(OCC)c1OCC | i | i | i | i | i | i
O=C(O)CSc1nnc(NC(=O)c2ccc3c(c2)OCO3)s1 | i | i | i | i | i | ?
Cc1c(Cl)cn2c(=O)cc(CN3CCN(c4ccccc4)CC3)nc2c1Cl | i | i[11.4 µM] | i | i | 40µM | i
O=C(CSCCS(=O)(=O)c1ccc(Cl)cc1)Nc1ccccc1 | i | i | i | i | i | i
CCOc1ccccc1NC(=O)c1c(NCc2cccs2)sc2c1CCCCC2 | nt | i | i | i | ? | ?
CN(C)c1cccc(NC2=CC(=[N+]3CCOCC3)CC(C)(C)C2)c1 | i | 89.1µM | i | ? | 11.2µM | ?
CC(C)(C)NC(=O)C(c1ccco1)N(C(=O)Cn1nnc(-c2ccc(F)cc2)n1)c1cccc(F)c1 (stereo not drawn) | i | i | i | i | i | i
CN1C(=O)CCC2(CNC(=O)CC3CCCC3)CCCC=C12 (stereo not drawn) | nt | nt | nt | nt | nt | i
Cc1ccc(NC(=O)CC(O)(C(F)(F)F)C(F)(F)F)cc1 | i | i | i | i | i | i
O=C(Cn1cnc2ccccc2c1=O)Nc1ccc2c(c1)OCO2 | i | i | i | i | i | i
Cc1ccc(NC(=O)Cn2c(O)c(N=NC(N)=S)c3ccccc32)cc1 | i | i | i | i | i | i
CC(=O)OCc1nc2sc(C)c(C)c2c(=O)[nH]1 | i | i | i | i | i | i
Cc1ccc(CNS(=O)(=O)c2ccc3c(c2)NC(=O)CS3)cc1 | i | i | i | i | i | i
CC(C)c1ccc(NS(=O)(=O)c2ccc3[nH]cc(C(=O)NC4CCCCC4)c(=O)c3c2)cc1 | nt | ? | i | nt | ? | 35.5µM
O=C(NCc1ccco1)c1ccc(CS(=O)(=O)Cc2ccc(Cl)cc2)o1 | i | i | i | i | i | i
Cc1cc2oc(C(=O)N(Cc3ccc(N(C)C)cc3)CC3CCCO3)c(C)c2cc1Cl (stereo not drawn) | nt | 22µM | i | 14µM | 14µM | i
Cc1ccsc1CN1CCN(c2ccccn2)CC1 | i | 1.8µM | i | 50µM | ? | i
S=c1[nH]nc(COc2ccccc2)n1/N=C/c1ccc(Cl)cc1 | i | i | i | i | 7.08µM | i
CCOC(=O)N1CCN(Cc2nc3ccc([N+](=O)[O-])cc3c(=O)n2-c2ccccc2F)CC1 | i | i | i | i | 79µM | nt
CCS(=O)(=O)c1ncc(Cl)c(C(=O)Nc2ccccc2OC)n1 | i | i | i | i | nt | i
Cc1ccc(-n2ncc(C(=O)Nc3cc(Cl)ccc3C)c2C2CCNCC2)cc1C | i | i | i | i | i | i
CCOc1ccccc1NC(=O)c1cc2c(s1)-c1ccc(Cl)cc1S(=O)(=O)C2 | nt | nt | nt | nt | nt | i
N#Cc1ccc(OCc2nc(-c3ccc(Br)o3)no2)cc1 | nt | nt | nt | nt | nt | i
O=C(/C=C/c1ccccc1)c1ccc2oc3ccccc3c2c1 | nt | nt | nt | nt | nt | i
COc1ccc(CC(=O)NC(C)C2CC3CCC2C3)cc1 (stereo not drawn) | nt | nt | nt | nt | nt | i
SMILES | Sfp inh | JMJD2A Tudor | HP1b binding inh | BAZ2B inh | G9a inh | 12-LOX inh
COCc1cc(C)nc2sc(C(=O)N3CCN(c4ccccc4)CC3)c(N)c12 | i | i | i | i | ? | i
COc1ccc(-n2c(C)cc(/C=C3\C(=O)NN(c4ccccc4)C3=O)c2C)cc1 | i | i | i | i | i | i
CCOC(=O)NC(=O)/C(C#N)=N\Nc1cccc(Cl)c1 | i | i | i | ? | ? | 0.4µM
CCOc1ccccc1Nc1sc(C(=O)c2ccccc2)c(N)c1C(=O)Nc1ccccc1 | nt | ? | i | ? | 11µM | i
O=C(O)c1cccc(NC(=S)NC(=O)c2ccc3ccccc3c2)c1 | i | i | i | i | 56µM | ?
CC1(C)Cc2c(cnn2-c2ccc(F)cc2)C(NC(=O)C2=NNC(=O)CC2)C1 (stereo not drawn) | i | 15.8µM | i | i | i | i
CCOc1ccccc1NC1(c2ccccc2)C(=O)c2ccccc2C1=O | nt | 11µM | ? | ? | 11µM | i
CC(C)CCNC(=O)[C@H](CC(C)C)NC(=O)[C@H]1O[C@@H]1C(=O)O | i | nt | nt | i | 35µM | nt
OCCNCC(O)Cn1c2ccccc2c2ccccc21 (stereo not drawn) | i | i | i | i | i | i
Nc1c(C(=O)C2CC2)sc2nc3c(cc12)CCC3 | i | i | i | i | ? | i
COc1ccc(NC2CCCN(C(=O)c3cccc(N(C)C)c3)C2)cc1 (stereo not drawn) | i | i | i | ? | i[12.7 µM] | i
COc1ccc(OCC(=O)NC2CCCN(Cc3ccc(Cl)cc3)C2)cc1 (stereo not drawn) | i | i | i | ? | nt | 16µM
CCCCn1c(N)c(N(CC)C(=O)Cn2c(CC)nc3ccccc32)c(=O)[nH]c1=O | nt | nt | nt | nt | nt | 25.1µM
O=C(O)C(c1ccccc1)C(c1ccccc1)c1ccccc1 (stereo not drawn) | i | i | i | 50.1µM | i | i
CCC(NC(C)C)C(O)c1ccc(O)c(O)c1 (stereo not drawn) | ? | ? | i | ? | 27µM! | 10µM!
CC(=O)c1ccc(N2CCN(C(=O)c3cc4c(C)nc5ccccc5c4o3)CC2)cc1 | i | i | i | ? | i | i
CCS(=O)(=O)c1ccc2c(c1)N(S(=O)(=O)c1ccc(C)cc1)CC(C(=O)O)O2 (stereo not drawn) | i | i | i | 89µM | ? | ?
O=C(Oc1ccc(Br)cc1C(=S)N1CCOCC1)c1ccc(F)cc1 | 32µM | i | i | ? | nt | nt
S=c1[nH]nc(-c2ccccn2)n1/N=C/c1ccc(Br)s1 | i | 7.94µM | i | 12.6µM | 1.26µM | ?
CCOc1ccc(N2C(=O)CCS2(=O)=O)cc1S(=O)(=O)NCc1ccco1 | nt | nt | nt | nt | nt | i
COc1ccc(CCNC(=O)c2nnn(CC(=O)Nc3ccc(C)cc3C)c2N)cc1OC | ? | i | i | 79µM | i | i
CC(OC(=O)Cn1cnc2c1c(=O)n(C)c(=O)n2C)C(=O)Nc1cccc(C#N)c1 (stereo not drawn) | nt | nt | nt | nt | nt | i
CC[C@H](C)[C@@H]1NC(=O)[C@H]([C@@H](C)CC)NC(=O)[C@@H](CC(C)C)NC(=O)[C@H](Cc2ccccc2)NC(=O)[C@H](Cc2ccccc2)NC(=O)[C@@H]2CCCN2C(=O)[C@@H]2CCCN2C(=O)[C@H](C(C)C)NC(=O)[C@H](CC(C)C)NC1=O | nt | i | i | nt | nt | ?
CCOc1ccccc1N1C(=O)CC(Nc2ccc(N3CCOCC3)cc2)C1=O (stereo not drawn) | i | ? | ? | ? | ? | i
CC(Oc1ccc(Cl)cc1)C(=O)Nc1ccc(S(=O)(=O)Nc2nccs2)cc1 (stereo not drawn) | i | i | i | i | i | i

Assay outcomes: PubChem, National Center for Advancing Translational Sciences (NCATS)
